Where “and” joins values, the source holds several entries; their conditions need not be identical. Equal values may be shown once. Results filed as inconclusive are left out. Calls of active or inactive are those of the source. The call rests on the fitted dose curve; in most records, active means well fitted activation curve with a large enough effect in the repeat runs; inconclusive means weak or mixed curves; inactive means flat fitted curve, though single readings scatter.
Test: A CellTox Green Cytotoxicity Assay to monitor cytotoxicity in HepG2 cells - 32 hour (AID 1224883); further: nearly all actives have a fitted effect of over 50% in size
Details: CellTox Green fluorescence; series mostly up to 76.8 µM; cytotoxicity increase: at the top concentration
Excerpt: National Center for Advancing Translational Sciences [NCATS]
NIH Chemical Genomics Center [NCGC]
U.S. Environmental Protection Agency [EPA]
National Institutes of Environmental Health Sciences [NIEHS]
National Toxicology Program [NTP]
Cell-based models are critical for drug discovery. Determining the natural cytotoxic effects resulting from test compounds is an essential research activity. A CellTox Green Cytotoxicity Assay to monitor cytotoxicity in real time of continues cell culture during 40 hours of the compound treatment was used to screen Tox21 10K library compounds in HepG2 cells. CellTox Green Cytotoxicity Assay is a nonlytic, homogeneous, biofluorescent method to measure cytotoxicity in cell culture after experimental manipulation. The assay system uses a proprietary asymmetric cyanine dye that is excluded from viable cells but preferentially stains the dead cell's DNA. […] Viable cells produce no appreciable increases in fluorescence. Therefore, the fluorescence signal produced by the binding interaction with dead cell DNA is proportional to cytotoxicity.
The mixture of HepG2 cell suspension and reagents were dispensed at 600cells/6 ul/well in 1536-well tissue culture treated black solid bottom plates using a Multidrop dispenser. After the assay plates were incubated at a 37 C/5% CO2 incubator for 5 hours, 23 nL of compounds dissolved in DMSO, positive and negative controls was transferred to the assay plate by a pintool work station. The plates were incubated at 37 C for 40 hours. The fluorescence intensity were measured at 0h, 8h, 16h, 24h, 32h and 40h time points using ViewLux plate reader during compound treatment.
On the % scale 0 is the no-effect control and ±100 the full control effect; potency means the concentration at half of the fitted maximal effect.

SMILES	Potency	cytotoxicity increase
CC=O	36.3 µM (active)	–
CCN=c1cc2oc3cc(NCC)c(C)cc3c(-c3ccccc3C(=O)OCC)c-2cc1C	21.8 µM (active)	–
S=P(N1CC1)(N1CC1)N1CC1	–	1.32% (inactive)
O=S(=O)(O)CCCN1CCOCC1	–	-15.6% (inactive)
CC(=O)C=O	–	5.99% (inactive)
Oc1cc2ccccc2cc1O	–	-10.3% (inactive)
CCCN(CCc1cccs1)[C@H]1CCc2c(O)cccc2C1	23.9 µM (active)	–
CCCCCCCCCCCCCc1ccccc1	–	-23.8% [at 35.3 µM] (inactive)
Oc1ccc(-c2ccc(O)cc2)cc1	–	5.68% (inactive)
CCc1cccc(C)c1	–	-11.1% (inactive)
CCC1CCCCC1	–	-14.1% (inactive)
CCO[Si](CCCSSSSCCC[Si](OCC)(OCC)OCC)(OCC)OCC	–	17.4% (inactive)
S=C(SSSSSSC(=S)N1CCCCC1)N1CCCCC1	–	16.8% [at 15.8 µM] (inactive)
O=C(O)c1cccc(Cl)n1	–	23.4% (inactive)
O=c1cccc[nH]1	–	-3.61% (inactive)
Nc1cc(Cl)c([N+](=O)[O-])cc1O	–	0.609% (inactive)
COc1ccccc1OCCNCC(O)COc1cccc2[nH]c3ccccc3c12 (stereo not given)	23.9 µM (active)	–
C[C@@H]1CC[C@H]2C(C)(C)[C@H]3C[C@@]12CC[C@@]3(C)O	54.9 µM (active)	–
CC(C)(C)C1=CC(=O)C=C(C(C)(C)C)C1=O	–	-0.224% (inactive)
C=C(C)C(=O)OCCC[Si](Cl)(Cl)Cl	–	-15.1% (inactive)

SMILES	Potency	cytotoxicity increase
O=C1OC(=O)c2cccc3cccc1c23	–	3.72% (inactive)
CCCCOCC	–	-22.9% (inactive)
CCCCCCCC(=O)OCC	–	1.44% (inactive)
Cc1cn[nH]c1	–	3.98% [at 35.3 µM] (inactive)
CC1=C(/C=C/C(C)=C/C=C/C(C)=C/C(=O)Nc2ccc(O)cc2)C(C)(C)CCC1	50.2 µM (active) and 26.8 µM (active)	–
C[Si](C)(C)Cl	–	-0.795% (inactive)
O=C1OC(OC(=O)c2cccnc2Nc2cccc(C(F)(F)F)c2)c2ccccc21 (stereo not given)	–	2.5% [at 35.3 µM] (inactive)
CC(C)N=C(N)/N=C(\N)Nc1ccc(Cl)cc1	26.8 µM (active)	–
CCO[Si](C)(C)OCC	–	-5.77% (inactive)
O=C[C@H](O)[C@H](O)[C@H](O)CO	–	0.259% (inactive)
COc1ccccc1C=O	–	4.38% (inactive)
CCCCCCCCC(C)=O	–	-10.7% (inactive)
CC(C)(c1cc(Br)c(O)c(Br)c1)c1cc(Br)c(O)c(Br)c1	–	21.7% (inactive)
C#CC(O)CCC (stereo not given)	–	-1.76% (inactive)
O=C1NCCN1CCN1CCC(c2cn(-c3ccc(F)cc3)c3ccc(Cl)cc23)CC1	26.8 µM (active)	–
CCCCCCCCCCCCCCCC	–	-5.8% (inactive)
O=C1OC(=O)c2ccc3c4c(ccc1c24)C(=O)OC3=O	–	-1.19% (inactive)
CC(C)c1ccccc1N	–	3.03% (inactive)
C1CC(COCC2CO2)CCC1COCC1CO1 (stereo not given)	–	-0.371% (inactive)
COCC(=O)O[C@]1(CCN(C)CCCc2nc3ccccc3[nH]2)CCc2cc(F)ccc2[C@@H]1C(C)C	10.7 µM (active)	–
